Shown are actives, neighbours in structure and some others; about 1.8% of the full set was active somewhere.
PrPC TRFRET – reduces human prion protein on the cell surface; P04156; cell surface PrPC, TR-FRET read-out; inhibition, % at 13.8 µM; 0.43% of 370,000 active; in the data active = inhibition above about 24%; note: 0% = median of the test wells and 100% = reference compound wells
PfHsp40 yeast – compounds rescuing yeast from Plasmodium falciparum HSP40 toxicity. S. cerevisiae expressing PfHsp40, growth rescue, ATP luminescence. growth rescue, % at 12.5 µM. 0.68% of 340,000 active. AID 504582; in the data active = growth rescue above about 28%, passing the limit was not always enough; inconclusive = no clear call, values can overlap the other calls;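 note: yeast W303a lacking pdr1 and pdr3 grown in galactose medium; growth measured after three days at 30 °C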
Sa RN4220 lethal – kills Staphylococcus aureus RN4220. S. aureus RN4220 growth, OD600, 16 h. inhibition, % (concentration not given with the values). 0.33% of 330,000 active. AID 1259311; in the data active = inhibition above about 85%;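 note: plate controls were untreated cells for no effect and reference antibiotic for full effect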
ugtP null kill – compounds lethal to S. aureus RN4220 ugtP deletion mutant; 0.54% of 330,000 active; OD600 growth, 16 h; growth inhibition, % (no concentration beside the values); in the data active = growth inhibition above about 68%;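 note: plate controls were untreated wells for no effect and antibiotic for full effect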
DUSP3 inh – DUSP3 (human) phosphatase inhibition | P51452 | recombinant VHR phosphatase, pNPP absorbance | inhibition, % at 13.3 µM | 0.52% of 290,000 active; in the data active = inhibition above about 50%
Target sequence (P51452 whole entry, looked up): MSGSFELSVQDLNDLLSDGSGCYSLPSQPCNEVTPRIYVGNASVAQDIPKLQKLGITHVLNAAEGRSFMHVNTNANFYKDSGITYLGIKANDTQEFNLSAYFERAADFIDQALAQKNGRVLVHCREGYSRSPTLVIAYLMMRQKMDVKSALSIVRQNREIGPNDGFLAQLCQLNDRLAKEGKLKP
Active calls of the source: *; ? = inconclusive; . = no result given.

SMILES	PrPC TRFRET	PfHsp40 yeast	Sa RN4220 lethal	ugtP null kill	DUSP3 inh
O=C(O)CCCN1C(=O)/C(=C/c2cn(-c3ccccc3)nc2-c2cccs2)SC1=S	-3	-1	50	83*	6
O=C1c2ccccc2NC(c2ccc(-c3ccc(F)cc3)o2)N1O (stereo not given)	7	168*	.	.	.
CC(=NNC(=O)c1ccc(=O)[nH]n1)c1cccnc1	.	.	3	2	.
COc1cc(C=NNc2nc(C)nc3c2cnn3-c2ccccc2)ccc1O	.	.	-3	-5	.
O=C(O)C1CCCC2CN3CCc4c([nH]c5ccccc45)C3C(O)C21 (stereo not given)	-4	1	17	2	56*
CCC(=O)NNC(=S)NC(=O)c1ccc(C)cc1	-4	69*	16	13	6
COC(=O)c1cccc(C23CC4(C2)C(CN(Cc2cccnc2)C4c2ccccc2)C3c2ccc(C(F)(F)F)cc2)c1 (stereo not given)	.	.	1	-13	.
O=C(c1oc(=O)c2ccccc2c1-c1ccccc1)N1CCOCC1	5	0	0	-5	51*
CNC(=O)c1c(NC(=O)CS(=O)(=O)c2ccc(Cl)cc2)sc(C)c1C	7	-1	7	-4	.
Oc1c(Cl)cc(Cl)cc1CN1CCN(Cc2ccccc2)CC1	0	0	-3	0	8
CCc1ccc([C@@H]2CC=C(C(=O)O)[C@H](c3ccc(Cl)cc3)N2S(=O)(=O)c2ccc(C)cc2)cc1	4	281*	.	.	.
O=C(CSc1ccc(-c2ccco2)nn1)NCc1ccc(Cl)cc1	3	-1	11	-5	46
COc1ccc(C(=O)Nc2cccc(C(=O)NCc3ccccc3)c2)cc1	16	0	5	4	26
Cc1[nH]n(-c2ccc([N+](=O)[O-])cc2)c(=O)c1C=NCCc1c[nH]c2ccccc12	-1	-3	2	-4	55*
CCOC(=O)c1c(/N=C/c2c(O)n(-c3ccc(F)cc3)c(=S)[nH]c2=O)sc2c1CCCC2	1	41*	2	1	-10
Cc1ccsc1C=NNC(=O)c1c[nH]c2ccccc12	.	.	-1	-12	.
O=C(/C=C/c1ccc(F)cc1)NCCCN1CCN(CCCNC(=O)/C=C/c2ccc(F)cc2)CC1	-3	37*	5	3	12
NC(=O)C1CCN(C(=S)c2ccc(-c3ccc(Br)cc3)o2)CC1	-6	-2	8	10	27
CCc1c(C)c(C#N)c2[nH]c3ccccc3n2c1=S	-12	0	93*	92*	25
CC1CN(C(C)CO)C(=O)c2cc(NS(=O)(=O)c3cn(C)cn3)ccc2OC1CN(C)C(=O)Nc1ccccc1 (stereo not given)	.	.	4	0	.
CC1COC(=O)C(Cc2ccc(F)cc2)CCC=CCC(CC(=O)NCCO)C(=O)N1 (stereo not given)	.	.	5	0	.
O=C(Nc1ccc(Cl)cc1)NC1CCCC1Cc1ccco1 (stereo not given)	.	0	-3	-11	2
OCCC1CC(O)C(O)[C@]2(CCCCO2)O1 (stereo not given in full)	.	.	3	1	.
Cc1nnsc1S(=O)c1ccc(Cl)c(Cl)c1 (stereo not given)	-4	-1	5	1	34
C[n+]1ccn(CC(=O)c2cccs2)c1	1	1	-1	5	-16
SMILES	PrPC TRFRET	PfHsp40 yeast	Sa RN4220 lethal	ugtP null kill	DUSP3 inh
COc1ccc(S(=O)(=O)Nc2ccc3c(c2)C(=O)N(C(C)CO)CC(C)C(CN(C)C(=O)NC(C)C)O3)cc1 (stereo not given)	.	.	2	-6	.
Cc1ccccc1C(=O)NC(=S)Nc1ccccc1N1CCCC1	8	8	0	85*	29
CCc1ccc([C@@H]2CC=C(C(=O)O)[C@H](c3cccc(Cl)c3)N2S(=O)(=O)c2ccc(C)cc2)cc1	10	156*	.	.	.
FC(F)Sc1ccc(NC(=S)NC(c2ccccc2)c2ccccc2)cc1	1	4	99*	100*	7
O=C1C=CC(=O)N1c1ccc(Nc2ccccc2)cc1	-7	236*	1	0	.
CN(C)S(=O)(=O)c1ccc(C(=O)NCC(=O)NN=Cc2ccccc2Cl)cc1	.	.	3	3	.
Cc1ccc(CNC(=O)CSc2ccc(-c3cccs3)nn2)cc1	8	0	3	13	13
COC(=O)C1N2C(=O)C(NC(=O)COc3ccccc3)C2SC1(C)C (stereo not given)	.	.	101*	101*	.
O=C(O)CCCCCN1C(=O)C2CCCCC2C1=O (stereo not given)	4	0	0	-7	26
O=C(c1cccc(C(F)(F)F)c1)C1CCCN(Cc2ncc[nH]2)C1 (stereo not given)	-4	14	5	-3	-1
COc1ccc(C2CC(=O)C=C(c3ccc(F)cc3OCc3ccccc3)C2)cc1 (stereo not given)	.	.	3	6	.
O=C(O)c1cccc(Nc2nc(-c3ccc([N+](=O)[O-])cc3)nc3ccccc23)c1	-11	2	6	2	27
Cc1ccc(NC(=O)N2CCCc3ccccc32)cc1C	4	1	-1	-1	53*
O=C(c1ccc(Br)o1)N1CCN(C23CC4CC(CC(C4)C2)C3)CC1	-2	0	2	2	56*
Cc1ccc(NC(=S)Nc2ccc(Cl)c(Cl)c2)c(OC(F)F)c1	9	1	100*	100*	5
CC(CNC(=O)COc1ccccc1)OC(=O)Nc1ccc(Cl)c(Cl)c1 (stereo not given)	-4	200*	7	-6	4
N#Cc1ccc(-c2c(-c3ccccc3)ncc3cc(F)ccc23)cc1	6	124*	3	10	.
O=C(O)CCCN1C(=O)/C(=C\c2ccc(-c3nc4ccccc4s3)o2)SC1=S	4	1	47	100*	26
O=C(NC1CCCCC1)C1CCCN1S(=O)(=O)c1ccc(Cl)cc1 (stereo not given)	-3	1	3	6	53*
CCOC(=O)c1sc(-c2ccc(Cl)cc2Cl)nc1O	-10	60*	65	32	13
COc1cc(SC)ccc1C(=O)Nc1ccc(C)cc1	-9	147*	-1	9	10
Cc1sc2cc3c(c(C(=O)c4ccccc4)[n+]2c1C)-c1cccc2cccc-3c12	-31	.	100*	100*	12
CC(C)CC1CN=C(Nc2ccccc2)N1CCC1CCCCC1 (stereo not given)	.	.	5	-15	.
Cc1noc(C)c1S(=O)(=O)N(C)CC1Oc2ccc(NC(=O)C3CCCCC3)cc2C(=O)N(C(C)CO)CC1C (stereo not given)	.	.	5	0	.
O=C(N/N=C/c1c(O)n(-c2ccccc2Cl)c(=O)c2ccccc12)c1cccnc1	-2	98*	8	-6	15
SMILES	PrPC TRFRET	PfHsp40 yeast	Sa RN4220 lethal	ugtP null kill	DUSP3 inh
CC(C(=O)NC1C(=O)N2C(C(=O)O)=C(CSc3nnnn3C)CSC12)n1cc(Cl)cn1 (stereo not given)	-8	0	100*	100*	12
O=C(NCCn1ccc2ccccc21)C1CCCCC1	5	0	-13	1	39
COc1ccc(CN2CCC(=O)N(C(CO)CC(C)C)CC2)cc1OC (stereo not given)	.	.	3	-4	.
O=C(O)C1C(O)CCC2CN3CCc4c([nH]c5ccccc45)C3CC21 (stereo not given)	.	.	8	18	.
C=C1C(=O)OC2CC(C)C3C=CC(=O)C3(C)C(O)C12 (stereo not given)	.	0	.	.	.
CN(C)C=NC(=S)Nc1ccc(F)cc1	.	.	0	-2	.
COc1cccc(NC(=O)C/C(C)=N/NC(=O)c2ccccc2Cl)c1	2	39*	.	.	14
CSc1ccc(Cl)c(C(=O)NCCOc2cc(C(C)C)ccc2C)c1	1	3	96*	97*	10

From PubChem
